Screening results: PubChem, National Center for Advancing Translational Sciences (NCATS)
HP1b chromo inh: blocks HP1-beta chromodomain binding to methylated histone tails; Potency, µM (highest dose often 114 µM), inactives show top-dose activity change, negative = inhibition, usual class: inhibitors; P83916; AID 540317; AlphaScreen HP1-beta / biotin-H3K9me3 peptide binding; 390,000 tested, 0.56% active; further: nearly all actives have a fitted effect of over 70% in size
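Compound inhibition of the preformed complex between 50 nM HP1-beta and 50 nM biotinylated H3K9me3 peptide was read by AlphaScreen. Buffer was PBS pH 7.4 with 0.01% Tween-20. Incubations ran 30 min at room temperature, with 10 ug/mL donor/acceptor beads.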
G9a inh: blocks human histone lysine methyltransferase G9a; G9a H3K9 monomethylation, AlphaScreen, 2 h; Potency, µM (series often up to 102 µM), for the others: at the top dose activity, negative = inhibition, most hits filed as inhibitors; Q96KQ7; 350,000 tested, 8.8% active; further: on the % scale 0 is the no-effect control and ±100 the full control effect; nearly all actives have a fitted effect of over 75% in size
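Readings reflect AlphaScreen signal from monomethyl-H3K9 antibody detection. HMT at 20 nM; substrate b-H3K9 500 nM; cofactor SAM 20 uM; 2 h RT reaction; compounds tested as titrations in qHTS with 15 min preincubation.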
JMJD2A Tudor inh: inhibitors of human JMJD2A Tudor domain. O75164. AlphaScreen JMJD2A-Tudor / H3K4me3 peptide binding. Potency, µM (titrated, usually from 114 µM), for the others: top-dose activity change, negative = inhibition, actives largely listed as inhibitors. 390,000 tested, 4.4% active; further: on the % scale 0 is the no-effect control and ±100 the full control effect; nearly all actives have a fitted effect of over 50% in size
L3MBTL1 inh: inhibitors of human L3MBTL1. AlphaScreen L3MBTL1–H3K9me1 peptide binding. Potency, µM (series often up to 57.1 µM), for inactives: at the highest dose activity, negative = inhibition, usual class: inhibitors. 230,000 tested, 0.66% active; further: on the % scale 0 is the no-effect control and ±100 the full control effect; nearly all actives have a fitted effect of over 60% in size
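L3MBTL1 50 nM + b-AHA-H3(1-15)K9me1 75 nM, 30 min RT; compound added, 30 min RT; streptavidin donor/Ni-chelate acceptor beads 10 ug/mL each final, 30 min RT dark; AlphaScreen read.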
BAZ2B inh: inhibitors of human BAZ2B bromodomain | Q9UIF8 | AlphaScreen BAZ2B-H3K14Ac peptide displacement | Potency, µM (doses to about 114 µM), for inactives: top-dose activity change, negative = inhibition, hits mostly inhibitors | 360,000 tested, 4.4% active; further: on the % scale 0 is the no-effect control and ±100 the full control effect; nearly all actives have a fitted effect of over 60% in size
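Protein-peptide AlphaScreen: BAZ2B 50 nM, b-H3K14Ac 50 nM, 1x PBS pH 7.4 + 0.01% Tween-20. Preincubation 30 min RT; cpd 30 min RT (top 110 uM); beads 20 min RT, light-protected.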
* marks the source's active call; other numbers are inactive results; u = inconclusive; x = no result shown; [ ] = remark or other dose. Compounds with a hit are over-represented: about 11% of the library has one in this group of screens. The call rests on the fitted dose curve; in most records, active means well fitted inhibition curve with a large enough effect; inconclusive means small, poorly fitted or top-dose-only effect; inactive means no such curve, though single readings can be large or run the other way. Potency means the concentration at half of the fitted maximal effect.

SMILES	HP1b chromo inh	G9a inh	JMJD2A Tudor inh	L3MBTL1 inh	BAZ2B inh
COc1ccccc1-c1nc2ccccc2c(=O)n1O	-12.8%	35.5µM*	-22.4%	x	u
CCCCN(C(=O)CCCc1nc2ccccc2s1)c1c(N)n(CC(C)C)c(=O)[nH]c1=O	15.5%	0.3%[12.7 µM]	-4.5%	6.4%	-0.3%
CCOc1ccc(CCNC(=O)CCc2cn(Cc3ccc(C)cc3)c3ccccc23)cc1	16.7%	-30.9%[59 µM]	-20.9%	x	u
CCCCn1c(-c2nn(C)c(C)c2Cl)n[nH]c1=S	-30.1%	11.2µM*	8.91µM*	1.4%	11.4%[57.1 µM]
CCOc1cccc(CC(=O)N2CCc3c([nH]c4ccccc34)C2c2ccc(C)cc2)c1OCC (centres undefined)	-0.6%[57 µM]	u	u	x	-30.8%
CC(=O)Nc1ccc(CN2CCCN(C)CC2)cc1	u	20µM*	22.4µM*	0.5%	u
Cc1cccn2cc(CSc3ccccc3N)nc12	36.1%	u	-13.9%	x	3.4%
Cc1ccc(/C=C/C(=O)c2cc(Br)ccc2OC(=O)c2ccco2)cc1	-26.4%	-49.1%[59 µM]	-10.7%[11.4 µM]	-9.0%	-21.9%
COc1ccc(CCNC(=O)c2cc(-c3ccc(C)c(C)c3)nc3ccccc23)cc1OC	73.1%	u	-26.9%	x	33.9%
O=C1CCc2cc(S(=O)(=O)NC3CCCCC3)cc3c2N1CC3	21.3%	50.1µM*	-6.2%	u	-28.8%
COc1ccc(NC(=O)CSc2nnc(Cc3cccn3C)n2-c2ccc(OC)cc2)cc1	18.3%	44.7µM*	-19.7%	-11.9%	50.1µM*
COC(=O)C1CCN(C(=O)COC(=O)c2ccc3[nH]c4c(c3c2)CCCC4)CC1	u	50.1µM*	u	-6.7%	u
OC(CN1CCCC1)Cn1ccc2ccccc21 (centres undefined)	23.3%	14.1µM*	20µM*	x	50.1µM*
COc1ccccc1/C=N/NC(=O)c1ccc(NC(=O)c2cccc([N+](=O)[O-])c2)cc1	x	-37.2%	x	u	7.7%
CC1NC(=O)NC1CCCCCC(=O)Nc1ccc(F)c(Cl)c1 (centres undefined)	1.12µM*	1µM*	u	0.316µM*	0.794µM*
CCc1ccc(-c2cc(C(=O)N/N=C/c3c[nH]c4ccccc34)[nH]n2)cc1	13.4%	44.7%	u	-12.2%	x
Cc1ccc(S(=O)(=O)CCc2nnc(NC(=O)CCl)s2)cc1C	24.2%	79.4µM*	-7.1%	0.9%	-17.3%
Cc1c(C(=O)Nc2ccc(S(N)(=O)=O)cc2)oc2ccc(Cl)cc12	-0.2%	x	-15.0%[57.1 µM]	2.8%	-6.0%
CCOc1ccc(C(=O)OCC(=O)Nc2cccnc2Cl)cc1OCC	28.1%	x	-6.8%	-0.4%	x
COc1cc2c3c(c1)C(C)CC(C)(C)N3C(=O)C2=O (centres undefined)	u	u	u	-17.4%	u
CCOc1cc(CNCc2cccnc2)ccc1OCC(=O)NC(C)(C)C	28.4%	50.1µM*	-20.7%	1.6%	u
COc1ccc(OC)c(N2Cc3ccccc3C2)c1	7.3%	7.94µM*	u	-6.9%	2.6%
COC(=O)CCC(=O)Nc1ccc(N=Nc2ccccc2)cc1	6.4%	10µM*	u	-13.2%	39.8µM*
CCc1cc2c(cc3c(=O)n(CC(=O)N4CCCCC4)nc(CC)n32)s1	22.8%	3.0%[59 µM]	-9.8%	x	2.1%
CCOc1ccc(N2C(=O)CS/C2=C(\C(Cl)=C(Cl)Cl)[N+](=O)[O-])cc1	-65.4%	31.6µM*	5.01µM*	x	50.1µM*
SMILES	HP1b chromo inh	G9a inh	JMJD2A Tudor inh	L3MBTL1 inh	BAZ2B inh
S=c1[nH]nc(-c2ccc3ccccc3n2)n1Cc1ccccc1	29.2%	u	-17.1%	2.4%	5.0%
CC1=NN(c2ccc(C)c(C)c2)C(=O)/C1=C/c1ccc2c(c1)n(C)c(=O)n2C	2.2%	7.08µM*	-18.8%	-9.2%	u
Cc1ccc(OCCN2CCN(c3nc(NCc4ccco4)c4ccccc4n3)CC2)cc1	-33.5%	u	56.2µM*	-9.6%	u
CC1=CC(C)(C)N2C(=O)C(=Nc3ccc(O)cc3)c3cccc1c32	39.8µM*	5.01µM*	-29.4%[11.4 µM]	11.2µM*	35.5µM*
Cc1cc([N+](=O)[O-])ccc1N=Nc1c(N)[nH]n(-c2ccccc2)c1=O	u	u	-34.2%	-16.3%	-32.3%
COc1ccc(CCNc2oc(COc3ccccc3F)nc2C#N)cc1OC	u	44.7µM*	-27.5%[11.4 µM]	-9.7%	u
O=C(NCCc1ccccc1)c1ccc(Cn2c(SCc3ccccc3F)nc3cccnc32)cc1	49.0%	1.1%[59 µM]	-26.1%	x	10.2%
O=C(Nc1nnc(C2CC2)s1)C1Cc2ccccc2CN1C(=O)c1ccco1 (centres undefined)	u	20µM*	u	u	50.1µM*
Clc1ccc(N2CCN(/N=C/c3ccncc3)CC2)cc1	9.8%	-28.6%	-18.2%	-6.7%	-19.1%
C=C1C=CS(=O)(=O)N(C(C)C(=O)OC)C1 (centres undefined)	32.6%	x	-9.7%	x	x
CCOc1ccc(N2C(=O)CNC2=S)cc1	3.4%	8.5%	-8.6%	6.0%	-9.9%
CN(C)c1ccc(N=Nc2ccccc2C(=O)OCC(=O)NC2CCCC2)cc1	-86.5%	11.2µM*	31.6µM*	u	12.6µM*
CCc1ccc2nc(N(Cc3cccnc3)C(=O)c3ccc(C#N)cc3)sc2c1	4.8%	-6.6%[59 µM]	-23.7%	x	u
COC(=O)c1nc(N)sc1-c1ccc(Cl)cc1	23.3%	44.7µM*	-9.4%	u	-23.8%
CCCC(c1nnnn1CC1CCCO1)N1CCN(c2ccccc2)CC1 (centres undefined)	42.4%	56.2µM*	-1.4%	0.4%	u
CCN(CC)c1ccc(/C=N/NC(=O)c2c(Cl)cnn2C)c(O)c1	43.2%	-3.4%[59 µM]	-33.2%	u	79.4µM*
